Assay outcomes as filed in PubChem BioAssay.
Shown are actives, neighbours in structure and some others; about 19% of the full set was active somewhere.
HT1080 IDH1KD tx: kills HT-1080 cells with IDH1 knockdown; Potency, µM (series often up to 46.1 µM), for inactives: at the top dose activity, negative = toxicity, actives largely listed as cytotoxic; HT-1080 IDH1 knockdown viability, ATP luminescence, 48 h; actives 2% (n = 360,000);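 also: potency is read from the fitted curve at half-maximal effect; 0% = DMSO wells and -100% = cell-free medium wells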
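Viability of IDH1-knockdown HT-1080 fibrosarcoma cells was assessed by CellTiter-Glo after 48 h at 37 °C with titrated compound; concentration-effect curves were classified by fit quality and response size.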
IL-1B inflam inh: blocks inflammasome-driven IL-1 beta release; THP-1 LPS/ATP IL-1B secretion, AlphaLISA, 16 h; active compounds read low; activity change, % at 57.5 µM; AID 743279; actives 4.7% (n = 360,000); in the data active = activity change below about -50%; inconclusive = mostly about -30% to -49%
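Secreted IL-1B measured by AlphaLISA bead assay after 16 h compound exposure of THP-1 cells; compounds (final up to 57.5 uM) added 1 h before LPS (250 ng/mL) and ATP (1.25 mM) stimulation; lower signal means less secretion.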
HT1080-NT tox: kills 2HG-producing HT-1080-NT fibrosarcoma cells; HT-1080-NT fibrosarcoma viability, CellTiter-Glo ATP luminescence, 48 h; Potency, µM (doses to about 46.1 µM), for the others: at the highest dose activity, negative = less viability, usual class: cytotoxic; actives 1.6% (n = 360,000);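 also: NT is the 2HG producing partner of a matched IDH1 knockdown line; potency is read from the fitted curve at half-maximal effect; 0% = DMSO-treated cells and -100% = media-only wells without cells; nearly all actives have a fitted effect of over 55% in size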
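Read-out is CellTiter-Glo luminescence after 10 minutes at room temperature, following 48 hours' compound treatment of HT-1080-NT cells (750 cells/well, RPMI, 5% FBS, 37 degrees C).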
DT40 TDP1 CPT: growth inhibition of DT40 Tdp1-/-;hTDP1 cells with camptothecin (screen for TDP1 inhibitors). AID 686979. Potency, µM (series often up to 46.2 µM), for inactives: at the highest dose activity change, negative = growth inhibition, most hits filed as inhibitors. actives 12% (n = 420,000). chicken DT40 Tdp1-/-;hTDP1 cells + 20 nM CPT, ATP luminescence, 48 h; also: potency is read from the fitted curve at half-maximal effect; nearly all actives have a fitted effect of over 55% in size
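Chicken DT40 Tdp1-/- cells stably complemented with human TDP1 were seeded at 400 cells/well in medium containing 20 nM camptothecin, exposed to pin-transferred compounds, and grown at 37 °C for at least 48 hr. Viability was read as ATP luminescence.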
DT40 TDP1 no CPT: qHTS for Inhibitors of human tyrosyl-DNA phosphodiesterase 1 (TDP1): qHTS in cells in absence of CPT; DT40 Tdp1-/- hTDP1 cells, no CPT, ATP luminescence, 48 h; Potency, µM (series often up to 46.2 µM), without a hit: at the highest dose activity change, negative = growth inhibition, actives largely listed as inhibitors; actives 15% (n = 420,000); also: potency is read from the fitted curve at half-maximal effect; nearly all actives have a fitted effect of over 55% in size
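Luminescent ATP content (CellTiter-Glo) served as the growth readout. Knockout chicken DT40 cells expressing human TDP1 were exposed to compounds without camptothecin for a minimum 48 hr at 37 °C.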
An asterisk follows results filed as active; u = inconclusive; x = no result given; ! = not active in a repeat; [ ] = another dose, or the depositor's remark. Unless noted, calls follow the shape of the dose curve; as a rule, active = well fitted curve in the direction sought with a large enough effect; inconclusive = small, poorly fitted or top-dose-only effect, or another doubt; inactive = no such curve, though single readings can be large; an effect the other way counts as inactive or inconclusive. Unless noted, % is scaled to controls: 0 for no effect and ±100 for the full control effect.

SMILES | HT1080 IDH1KD tx | IL-1B inflam inh | HT1080-NT tox | DT40 TDP1 CPT | DT40 TDP1 no CPT
Cc1ccc(-n2ncc(C(=O)NCCN3CCc4ccccc4C3)c2C2CCN(C(=O)OC(C)(C)C)CC2)cc1 | x | x | x | 21µM* | 18µM*
COc1ccc(C(c2sc3ncnn3c2O)N2CC(C)OC(C)C2)cc1OC (stereo not drawn) | -1% | -12 | -7% | -4% | -18%
COc1cccc(C(=O)C[n+]2cccc3cc(OC)ccc32)c1 | -12% | 5 | -11% | 2% | -25%
COc1ccc(CN2CC(C(N)=O)Oc3ccccc32)cc1F (stereo not drawn) | -4% | 1 | -4% | 1% | -2%
Cc1ccc2c(c1)C(=O)N1[C@H]3c4cc(Br)ccc4OC[C@@H]3[C@H](c3ccccc3)[C@]1(C)C(=O)N2 | u | -23 | u | 23µM* | 23µM*
CCOC(=O)c1c(NC(=O)C(=O)N/N=C/c2ccccc2OC)sc2c1CCCCC2 | 1% | 8 | -2% | u | -19%
Cc1ccc(C)c(NC(=O)CCN2CCN(CCO)CC2)c1 | -5% | -5 | -2% | 0% | 5%
COc1cc(/C=N/n2cnc3scc(-c4cccs4)c3c2=O)cc(OC)c1OC | u | 36 | u | 4.6µM* | 2.9µM*
Cc1ccc(CN(C)C(=O)CN2C(=O)NC(c3ccccc3)(c3ccccc3)C2=O)c(C)c1 | -5% | -63* | -19% | u | 16µM*
CCN(CC)C(=O)C1=C(C)N(Cc2ccc(F)cc2)C(=O)C(CC(=O)NC(c2ccccc2)c2ccccc2)C1 (stereo not drawn) | 0% | u | -1% | u | 21µM*
CCOC(=O)c1cc(-c2ccc(C)cc2)n(CCC(=O)NCCc2ccc(C)cc2)c1C | x | x | x | u | 18µM*
CC(C)C[C@H](NC(=O)N1c2ccccc2NC(=O)[C@@H]1C(C)C)C(=O)N[C@@H](Cc1ccccc1)C(=O)O | 1% | 14 | 2% | 10% | 17%
Cc1cccc(-n2cc(CNCCc3nc(C)cc(C)n3)c(-c3cccc(F)c3)n2)c1 | u | u | u | 12µM* | 4.6µM*
O=C(O)c1cccc(NC(=O)c2cccc(S(=O)(=O)Nc3cccc(F)c3)c2)c1 | x | x | x | 1% | -17%
c1ccc2c(c1)nc(-c1ccncc1)n1nnnc21 | -1% | -14 | 14% | -18% | -28%
CCC(=O)c1ccc(OCC(=O)OCC(=O)N2CCCc3ccccc32)cc1 | 11% | 0 | 3% | -27% | -20%
CC1=NOC(=O)/C1=C/c1ccc(N(C)C)cc1 | -10% | -6 | 1% | 3% | -11%
O=S(=O)(Cc1cc(N2CCOCC2)nc(-c2ccccn2)n1)c1ccccc1 | -2% | -12 | -8% | 10µM* | 18µM*
N#Cc1cccc(NC(=O)c2nc(-c3ccccc3)n(-c3ccccc3)n2)c1 | -1% | -20 | -12% | u | 18µM*
Cc1ccc(C)c(Cn2c(=O)n(Cc3ccccc3)c(=O)c3sc4ccccc4c32)c1 | x | x | x | 6% | 2%
COc1ccc(N2CCN(S(=O)(=O)c3ccc4c(c3)NC(=O)CC(=O)N4)CC2)cc1 | -2% | 33 | 1% | -29% | 3%
CN(c1ccccc1)S(=O)(=O)c1cccc(C(=O)NCC(c2cccs2)N2CCOCC2)c1 (stereo not drawn) | 0% | 15 | -3% | u | 16µM*
CCOC(=O)C(CC)n1nc(C)c2c(C)n(-c3ccc(C)cc3)nc2c1=O (stereo not drawn) | x | x | x | 18µM* | 16µM*
O=C(Nc1ccc(CN2CCS(=O)(=O)CC2)cc1)c1ccc(F)cc1 | 18% | -2 | 3% | 0% | 4%
Cc1c(C(=O)N2CCCC(c3ccccc3)C2)sc2ncnc(NCCc3ccccn3)c12 (stereo not drawn) | x | x | x | 16%[9.04 µM] | -14%
SMILES | HT1080 IDH1KD tx | IL-1B inflam inh | HT1080-NT tox | DT40 TDP1 CPT | DT40 TDP1 no CPT
CN(Cc1ccccc1)C(=O)COc1ccccc1Cl | 14% | -13 | -8% | -8% | u
CCCCOc1cc(C[C@@H]2CNC(=O)N2)ccc1OC | x | x | x | 0% | 2%
CCOC(=O)[C@]12CCCC=C1N(CCc1ccc(OC)c(OC)c1)C(=O)[C@H](CC(=O)NCc1ccccc1)C2 | 6% | u | -7% | 16µM* | 13µM*
O=C(Nc1ccn(Cc2c(F)c(F)c(F)c(F)c2F)n1)c1ccc(COc2ccccc2Cl)cc1 | u | 0 | 10%[9.24 µM] | -18% | u
Cc1nn(CC(=O)NCc2ccccc2F)c(C)c1[N+](=O)[O-] | -2% | 2 | 2% | 26% | u
Cc1onc(-c2ccccc2)c1C(=O)N1CCCc2ccccc21 | -5% | 42 | 5% | u | 16µM*
CC(C)c1ccc(NC(=O)Cn2c(=O)n(CC3CCC(C(=O)NCCc4ccccc4)CC3)c(=O)c3ccccc32)cc1 (stereo not drawn) | x | x | x | 16µM* | 15µM*
CCOC(=O)N1CCN(C(=O)CSc2nc3c(cnn3-c3ccc(Cl)cc3)c(=O)[nH]2)CC1 | 6% | 17 | 3% | 21µM* | 26µM*
Cc1ccc(OCc2nnc(NC(=O)c3cccnc3)s2)cc1 | 5% | 73 | 0% | -16% | -28%
CCOc1ccc(NC(=O)NCCN2CCN(c3ccccc3F)CC2)cc1 | 3% | u | 1% | u | u
O=C(Nc1ccc(-c2noc(CCc3ccccc3)n2)cc1)c1cccnc1 | u | u | u | 18µM* | 12µM*
CC(Sc1nnc(Nc2ccccc2)s1)C(=O)NC1CCCc2ccccc21 (stereo not drawn) | -1% | -5 | -3% | u | 23µM*
CNC(=O)[C@H]1O[C@@H](n2cnc3c(NCc4cccc(I)c4)nc(Cl)nc32)[C@H](O)[C@@H]1O | 7% | -89* | 23% | u | 21µM*!
CC1CCC(NC(=O)c2ccc3c(c2)N(Cc2ccccc2F)C(=O)c2ccccc2S3=O)CC1 (stereo not drawn) | x | x | x | u | -23%
Cc1ccc2oc(=O)c3cc(C(=O)NCCCN4CCN(C)CC4)sc3c2c1 | -19% | -12 | u | u | u
O=S(=O)(c1ccc(NC(=S)N/N=C/c2ccc(N3CCOCC3)cc2)cc1)N1CCOCC1 | 2% | 13 | 9% | 4.1µM* | 3.7µM*
Cc1ccc2nc(SCC(=O)N3CCN(c4ccccc4)CC3)[nH]c2c1 | -11% | -14 | -9% | -28% | u
CCOC(=O)c1cccc(NC(=O)CCc2nc(-c3ccc(C)cc3)no2)c1 | -13% | -14 | -1% | u | 23µM*
CCN(CC)C(=O)c1oc2ccc(S(=O)(=O)N3CC(C)CC(C)C3)cc2c1C (stereo not drawn) | u | -7 | u | 4.1µM* | 9.2µM*
